Test results from PubChem BioAssay (NCATS).
Inconclusive results are not listed. The source made the active and inactive calls. Unless noted, the call rests on the fitted dose curve; in most records, active means well fitted curve in the direction sought with a large enough effect; inconclusive means small, poorly fitted or top-dose-only effect, or another doubt; inactive means no such curve, though single readings can be large; an effect the other way counts as inactive or inconclusive.

Key:
[1] = qHTS profiling for inhibitors of Plasmodium falciparum (DD2) proliferation (AID 743323; call rule not given here); details: lower = more inhibition; at 28.7 µM (top of the series) unless noted
How it was run: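 Parasite DNA quantified by SYBR Green fluorescence (ex 485, em 535 nm) after saponin/Triton lysis and overnight dark incubation. Cultures: 0.3% parasitemia, 2.5% hematocrit, 72 h, 37 C; data scaled between DMSO and 0.29 uM artemisinin.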

[2] = qHTS profiling for inhibitors of Plasmodium falciparum (HB3) proliferation (AID 743324); details: Plasmodium falciparum HB3 blood-stage proliferation; at 28.7 µM (top of the series) unless noted;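 further: 100% = DMSO vehicle wells and 0% = artemisinin-treated control wells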
How it was run: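 SYBR Green fluorescence (485 ex/535 em) of lysed cultures, incubated overnight at room temperature in the dark, quantifies parasite DNA. Infected erythrocytes at 0.3% parasitemia and 2.5% hematocrit were exposed 72 h; values normalized to DMSO and 0.29 uM artemisinin controls.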

[3] = qHTS profiling of the MIPE4 collection as inhibitors of Plasmodium falciparum (3D7) proliferation (AID 743344; call rule not given here;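 further: scaled between DMSO vehicle wells and 0.29 µM artemisinin as full inhibition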); details: P. falciparum 3D7 in erythrocytes, SYBR Green DNA fluorescence, 72 h; at 28.5 µM (top of the series) unless noted
How it was run: (§1)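 Parasite DNA was quantified by SYBR Green I fluorescence (ex 485, em 535 nm) after overnight lysis in saponin/Triton buffer at room temperature. Cultures at 0.3% parasitemia and 2.5% hematocrit were first exposed to compound for 72 h at 37 C; signals were normalised to artemisinin (0.29 uM) and vehicle wells.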

[4] = qHTS profiling of the MIPE4 collection as inhibitors of Plasmodium falciparum (DD2) proliferation (AID 743345; call rule not given here); details: P. falciparum Dd2 in erythrocytes, SYBR Green DNA, 72 h; at 28.5 µM (top of the series) unless noted
How it was run: as §1

[5] = qHTS profiling of the MIPE4 collection as inhibitors of Plasmodium falciparum (DD2) proliferation (Rep 2) (AID 743346; call rule not given here); details: P. falciparum Dd2 in erythrocytes, SYBR Green DNA, 72 h; at 28.5 µM (top of the series) unless noted
How it was run: as §1

[6] = qHTS profiling of the MIPE4 collection as inhibitors of Plasmodium falciparum (HB3) proliferation (AID 743347; call rule not given here;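 further: plate controls were DMSO vehicle wells for no effect and artemisinin wells for full effect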); details: P. falciparum HB3 in erythrocytes, SYBR Green DNA, 72 h; at 28.5 µM (top of the series) unless noted
How it was run: as §1

[7] = High-throughput drug toxicity screening in the BPDCN cell line Gen2.2 (AID 1224824; call rule not given here;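 further: cells exposed to compounds for 48 h before reading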); details: Gen2.2 BPDCN cells; at 45.8 µM (top of the series) unless noted
How it was run: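 Readout is ATP luminescence from Gen2.2 cells after two days of drug exposure in serum-containing medium at 37 °C. Values express percent activity, with vehicle defining full signal and 9.2 uM bortezomib defining zero.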

[8] = High-throughput drug toxicity screening in the BPDCN cell line Cal-1 (AID 1224825; call rule not given here); details: Cal-1 BPDCN cell viability, qHTS; at 45.8 µM (top of the series) unless noted
How it was run: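 Percent activity derived from CellTiter-Glo luminescence, scaling DMSO to 100% and 9.2 uM final bortezomib to 0%. BPDCN Cal-1 cells (500/well, RPMI plus 10% FBS) incubated with compounds 48 hours at 37C before reading.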

[9] = qHTS assay for measurement of the activity of small molecule inhibitors on Zika virus induced Caspase-3 activity in human iPSC derived neural progenitor cells (hNPCs) (AID 1224857); further: % of control where 0% means no effect; nearly all actives have a fitted effect of over 65% in size
How it was run: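 Percent inhibition of virus-induced caspase-3/7 luminescence (Caspase-Glo), scaled between uninfected cells and Zika-infected cells. hNPCs received compound 1 hr before ZIKV at 2 FFU/cell, with 6 hours infection at 37 C.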

[10] = qHTS assay for measurement of the activity of small molecule inhibitors on Zika virus induced Caspase-3 activity in human astrocytoma cells (AID 1224859);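 further: plate controls were ZIKV-infected untreated cells for no effect and uninfected cells for full effect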
How it was run: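 Luminescent caspase-3/7 read-out (30 min reagent, room temperature) in human SNB-19 cells infected 6 h with ZIKV (2 FFU/cell) after 1 h compound pre-incubation; Data were normalised to uninfected and infected wells.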

[11] = qHTS Screen of the MIPE 4.0 Collection Against Ewings Sarcoma (RDES) (AID 1259252); further: nearly all actives have a fitted effect of over 35% in size; further: potency means the concentration at half of the fitted maximal effect
How it was run: (§2)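 Cells plated in serum-containing RPMI (5% FBS) and treated with compound dilutions for 48 h. Readout luminescent viability; normalization relied on vehicle (no inhibition) and media-only columns (full inhibition).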

[12] = qHTS Screen of the MIPE 4.0 Collection Against Ewings Sarcoma (TC71) (AID 1259253); further: nearly all actives have a fitted effect of over 40% in size; further: potency means the concentration at half of the fitted maximal effect
How it was run: as §2

[13] = Identifying Small Molecule Inhibitors of Pancreatic Cancer Stem Cells (A2780, Spheroid) (AID 1259357); details: Potency: A2780 spheroid viability;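 further: spheroids pre-formed over 14 days in stem cell medium on hydrogel; compound exposure lasted 48 h before the ATP luminescence read; 100% = DMSO treated cells and 0% = wells without cells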
How it was run: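 Spheroids grown 14 days in stem cell media on hydrogel-coated nonadherent plates; 2D lines seeded directly. Compounds added after 4 h attachment, 48 h at 37C, 5% CO2; CellTiter-Glo luminescence normalized to DMSO (no inhibition) and no-cell wells (full inhibition).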

[14] = Identifying Small Molecule Inhibitors of Pancreatic Cancer Stem Cells (Panc1, Adherent) (AID 1259362); details: Potency: viability; further: potency means the concentration at half of the fitted maximal effect
How it was run: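 Viability is scored by CellTiter-Glo luminescence 48 h after dosing, expressed as percent activity against vehicle and no-cell references. Spheroid formats rely on cells cultured 14 days in stem cell media beforehand.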

[15] = qHTS Screen of the MIPE 4.0 Collection Against Ewings Sarcoma (TC32) (AID 1259256); further: nearly all actives have a fitted effect of over 45% in size; further: potency means the concentration at half of the fitted maximal effect
How it was run: as §2

[16] = qHTS Screen of the MIPE 4.0 Collection Against Ewings Sarcoma (EW8) (AID 1259255); further: nearly all actives have a fitted effect of over 35% in size; further: potency means the concentration at half of the fitted maximal effect;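 on viability: 100% = DMSO-treated cells and 0% = medium-only wells without cells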
How it was run: as §2

[17] = Identifying Small Molecule Inhibitors of Pancreatic Cancer Stem Cells (Panc1, Spheroid) (AID 1259359);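 further: potency means the concentration at half of the fitted maximal effect; compound exposure lasted 48 h before reading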
How it was run: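 Endpoint: ATP-based luminescence, 48 h drug exposure. Bortezomib at 9.2 uM final as full-kill control; DMSO vehicle as negative control; activity normalized between vehicle and cell-free wells.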

[18] = Identifying Small Molecule Inhibitors of Pancreatic Cancer Stem Cells (A278, Adherent) (AID 1259361);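 further: viability read after 48 h compound exposure; nearly all actives have a fitted effect of over 35% in size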
How it was run: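 Pre-formed 14-day tumor spheroids or adherent cells dosed and incubated 48 h, 37C, 5% CO2. Viability assessed by CellTiter-Glo.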

| Compound | activity, percent of control [1] | remaining proliferation (% of control), lower = more inhibition [2] | parasite growth, % of DMSO control [3] | parasite growth remaining, % of DMSO control (lower = more inhibition) [4] | parasite growth, % of control (lower = inhibition) [5] | growth, % of control [6] | cell viability, % of control (lower = more cytotoxic) [7] | viability (% of control) [8] | Potency [9] | Potency [10] | Potency [11] | Potency [12] | Potency [13] | Potency [14] | Potency [15] | Potency [16] | Potency [17] | IC50 (viability decrease) [18] |
| --- | --- | --- | --- | --- | --- | --- | --- | --- | --- | --- | --- | --- | --- | --- | --- | --- | --- | --- |
| Cc1cccc(Nc2nc(N[C@@H]3CCCC[C@H]3N)ncc2C(N)=O)c1 | 4.78% | 0.632% | 5.2% | 10.2% | 7.28% | 2.45% | 2.09% | 2.41% | inactive | inactive | 16.6 µM (active) | 18.7 µM (active) | inactive | 26.4 µM (active) | – | – | – | – |
| O=S(=O)(O)c1ccc2cc(N=Nc3cc(S(=O)(=O)O)c4cccnc4c3O)ccc2c1 | – | – | 84.5% | 87.9% | – | 47.7% | 63.9% | 89.1% | inactive | inactive | 18.7 µM (active) | 14.8 µM (active) | – | – | 16.6 µM (active) | – | – | – |
| OC[C@H]1O[C@@H](O[C@H]2[C@@H](O)[C@@](O)(CO)O[C@@H]2CO)[C@H](O)[C@@H](O)[C@@H]1O | – | – | 87.6% | 72.5% | 79.8% | 88% | 137% | 96.1% | inactive | inactive | inactive | inactive | – | – | – | – | – | – |
| CN(C)CCN(Cc1ccc(Cl)cc1)c1ccccn1 | – | – | 38.2% | 50.5% | 28.6% | 53% | 86.6% | 37.6% | inactive | inactive | 23.5 µM (active) | 20.9 µM (active) | – | – | – | – | – | – |
| C[C@H](CCC(=O)O)[C@H]1CC[C@H]2[C@H]3[C@@H](CC[C@]12C)[C@@]1(C)CC[C@@H](O)C[C@H]1C[C@@H]3O | – | – | – | – | – | – | 75.1% | 35.2% | inactive | inactive | inactive | – | – | – | inactive | 18.7 µM (active) | – | – |
| CC1C(=O)OC2C(O)C34C5CC(C(C)(C)C)C36C(OC(=O)C6O)OC4(C(=O)O5)C12O (stereo not drawn) | – | – | 93.4% | – | 85.6% | 83.4% | 158% | 16.8% | inactive | inactive | 13.2 µM (active) | 14.8 µM (active) | – | – | inactive | – | – | – |
| CC(NCCc1ccc(O)cc1)C(O)c1ccc(O)cc1 (stereo not drawn) | – | – | 85% | 102% | – | 96.6% | 91% | 107% | inactive | inactive | inactive | inactive | – | – | – | – | – | – |
| CC(C)(C)c1[nH]cnc1C=c1[nH]c(=O)c(=Cc2ccccc2)[nH]c1=O | – | – | 20.3% [at 57.5 µM] | – | 23.1% [at 57.5 µM] | 7.41% [at 57.5 µM] | 15.7% [at 92.2 µM] | 5.98% [at 92.2 µM] | inactive | inactive | inactive | – | – | 0.0187 µM (active) | inactive | inactive | 0.0019 µM (active) | 0.0166 µM (active) |
